Compound activity deposited in PubChem BioAssay by National Center for Advancing Translational Sciences (NCATS).
Shiga toxin inh: blocks Shiga toxin action in Vero cells; Vero cells, Shiga toxin protein synthesis inhibition reporter; inhibition, % at 38.7 µM; hit rate 9.2% among 290,000; in the data active means inhibition mostly above about 28%, no sharp cut-off; inactive means mostly below about 43%; further: 0% is about no effect
Pf growth 48h: inhibits P. falciparum growth in the first generation, 48 h; hit rate 5.9% among 310,000; AID 504832; Potency, µM (titrated, usually from 28.7 µM), without a hit: at the highest dose activity change, negative = inhibition, most hits filed as inhibitors; P. falciparum luciferase growth in erythrocytes, 48 h; further: potency means the concentration at half of the fitted maximal effect; on the % scale 0 is the no-effect control and ±100 the full control effect
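Firefly luciferase activity from engineered P. falciparum reports growth; inhibitors lower the luminescent signal. Cultures contained 2% hematocrit erythrocytes at 0.1% final parasitemia.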
Cycloheximide cs: affects cycloheximide protein synthesis inhibition readout, counter-screen | cell reporter, cycloheximide protein synthesis inhibition counterscreen | max response, % | hit rate 12% among 300,000 | AID 2314; in the data active means max response mostly above about 13%, no sharp cut-off; inactive means mostly below about 14%; further: read at 38.3 µM for the half of the compounds with a filed dose; 0% is about no effect
Pf growth 96h: P. falciparum growth inhibition at 96 hour, primary screen for plastid delayed-death inhibitors. Potency, µM (series often up to 28.7 µM), for the others: at the top dose activity change, negative = inhibition, most hits filed as inhibitors. hit rate 6.9% among 320,000. P. falciparum luciferase reporter growth, 96 h; further: potency means the concentration at half of the fitted maximal effect; on the % scale 0 is the no-effect control and ±100 the full control effect
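Cell-based qHTS: luciferase-tagged P. falciparum in erythrocytes (2% hematocrit, 0.05% parasitemia final) incubated with compounds for 96 hours, 37 C, 5% CO2; luciferase detection reagent then added and luminescence measured.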
LmPK inh: LmPK (Leishmania mexicana) enzyme inhibition. Q27686. purified LmPK, Kinase-Glo ATP luminescence, 1 h. Potency, µM (doses to about 57.5 µM), without a hit: at the top dose activity change, negative = inhibition, actives largely listed as inhibitors. hit rate 0.37% among 290,000; further: potency means the concentration at half of the fitted maximal effect; on the % scale 0 is the no-effect control and ±100 the full control effect
Target sequence (Q27686 whole entry, looked up): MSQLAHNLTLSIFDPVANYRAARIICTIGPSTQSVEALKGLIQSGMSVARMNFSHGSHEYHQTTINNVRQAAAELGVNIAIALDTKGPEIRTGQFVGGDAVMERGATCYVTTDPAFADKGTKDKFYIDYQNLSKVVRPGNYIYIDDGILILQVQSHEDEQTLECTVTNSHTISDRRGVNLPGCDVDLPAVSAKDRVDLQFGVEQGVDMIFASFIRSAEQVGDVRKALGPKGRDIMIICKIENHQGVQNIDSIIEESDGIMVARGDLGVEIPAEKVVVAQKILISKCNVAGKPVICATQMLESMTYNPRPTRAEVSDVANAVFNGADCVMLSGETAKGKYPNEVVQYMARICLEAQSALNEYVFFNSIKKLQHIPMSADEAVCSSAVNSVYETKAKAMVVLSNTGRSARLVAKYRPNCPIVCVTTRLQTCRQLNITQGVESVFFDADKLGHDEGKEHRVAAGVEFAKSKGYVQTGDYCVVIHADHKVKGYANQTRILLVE
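In 50 mM imidazole pH 7.2 with 7 mM MgCl2, LmPK (0.1 nM) turned over PEP (0.5 mM) and ADP (0.1 mM) for 1 h at room temperature. Luciferase read-out of ATP.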
* = called active by the depositor; ? = inconclusive; · = not tested or not shown; + = active, no number; [ ] = remark or other dose. The list is not random: actives were taken first. Their share in the collection is about 22%. Unless noted, the call rests on the fitted dose curve; in most records, active means well fitted inhibition curve with a large enough effect; inconclusive means small, poorly fitted or top-dose-only effect, or another doubt; inactive means no such curve, though single readings can be large or run the other way.

SMILES	Shiga toxin inh	Pf growth 48h	Cycloheximide cs	Pf growth 96h	LmPK inh
CC(C)C(=O)N1CCC(Cc2ccccc2)CC1	-9.8	29.7%	-2.5	?	-0.8%
COc1ccc(CCNC(=O)COC(=O)c2cc(OC)c(OC)cc2OC)cc1OC	-21.8	0.0%	7.2	-4.4%	-0.8%
COc1ccc(S(=O)(=O)Cc2ccc(C(=O)NC3CCCCCC3)o2)cc1	-3.0	8.2%	-1.8	7.38µM*	0.7%
C/C(=N\NC(=S)Nc1ccc(C)c(C)c1)c1ccc(N2CCOCC2)cc1	24.3*	11.7µM*	22.9*	3.7µM*	-6.4%
COc1cccc(/C=C/c2nc(C#N)c(NCC(C)C)o2)c1	85.5*	-22.3%	28.8*	41.5%	-1.4%
C=CCSc1nc2ccsc2c(=O)n1-c1cccnc1	-7.2	-7.2%	4.3	?	7.9%
CN1CCC(N(C)c2ccc(C(N)=O)cc2[N+](=O)[O-])CC1	-3.3	20.8%	-8.0	2.0%	0.2%
O=C(CSc1nnc(CNC(=O)c2c(F)cccc2Cl)o1)NCc1ccc(F)cc1	-10.9	-1.4%	-1.5	?	-8.8%
Cc1ccc(-c2nn(-c3ccccc3)cc2C=O)o1	112.5*	176.4%	50.9*	63.2%	-1.3%
CCOC(=O)[C@@H](C)N(Cc1ccc(OC)cc1)S(=O)(=O)N(Cc1ccccc1)[C@H](C(=O)OC)C(C)C	·	10.4µM*	·	?	·
NC(=O)[C@@H]1CCCN1C(=O)c1cc(COc2ccc3c(c2)CCCC3)on1	33.9*	2.3%	35.8*	?	-0.1%
NS(=O)(=O)c1cccc(NC(=O)c2cc3ccccc3o2)c1	56.1*	26.3%	25.1*	56.5%	-15.5%
O=C(CSc1nnc(-c2cccs2)n1-c1ccccc1)NCc1ccc2c(c1)OCO2	-24.9	-13.4%	-2.7	·	-5.4%
CC(=O)c1c(C)[nH]c(C(=O)Nc2cc(C)cc(C)c2)c1C	2.7	·	-2.3	5.86µM*	8.4%
C/C(CC(=O)NCc1ccccc1)=N\NC(=O)c1cnccn1	40.3*	12.7%	12.2*	-13.6%	0.2%
c1ccc(NCCCNc2ccccc2)cc1	16.4	-4.6%	11.4*	-79.7%	7.0%
COc1ccc(-n2nc(C(=O)NCC(=O)N3CCN(c4ccccn4)CC3)c3ccccc3c2=O)cc1	21.3	-0.2%	11.4	?	8.8%
O=C(CCNc1cccc(F)c1)c1cc2ccccc2o1	36.0	20.0%	43.8*	?	-11.8%
CCn1c(-c2cccnc2Cl)nc2cc(Cl)c(Cl)cc21	78.4*	-0.8%	40.1*	21.9%	4.4%
O=S(=O)(Nc1cccc(Cl)c1)c1ccc(-n2cccn2)cc1	9.1	2.7%	-5.0	?	-9.2%
O=C(c1nnsc1S(=O)(=O)c1ccc(Cl)cc1)N1CCOCC1	45.4*	-53.5%	28.1*	?	11.1%
CCOc1ccc(C(C)NC(=S)NCc2ccc(F)cc2)cc1 (stereo not drawn)	13.9	?	-3.3	-18.8%	-5.6%
O=C(CSc1ccc2nnc(CCNC(=O)c3ccccc3)n2n1)NC1CCCC1	-16.3	-2.8%	-3.0	?	-6.4%
COc1cccc(CNC(=O)C2CCN(S(=O)(=O)c3ccc(-n4cnnn4)cc3)CC2)c1	-12.6	-23.5%	-2.6	26.6%	-2.6%
CSc1ccccc1OCc1cc(C(=O)N2CCc3sccc3C2)no1	10.0	22.4%	11.4	-11.4%	-2.5%
SMILES	Shiga toxin inh	Pf growth 48h	Cycloheximide cs	Pf growth 96h	LmPK inh
COc1ccc(N(CC(=O)N2CCN(C)CC2)S(=O)(=O)c2ccccc2)cc1	1.6	13.7%	-3.0	38.6%	-2.0%
O=C(Nc1ccc(S(=O)(=O)Nc2ncccn2)cc1)C1CC(=O)N(c2ccc(Cl)cc2)C1 (stereo not drawn)	-1.7	23.1%	-2.7	-4.3%	-2.2%
CCN(Cc1ccccc1)C(=O)C(C)OC(=O)c1cc(S(=O)(=O)Nc2c(C)n(C)n(-c3ccccc3)c2=O)ccc1C (stereo not drawn)	-8.8	?	-1.9	-26.1%	-7.1%
Oc1cccc2ccc(/C=C/c3ccccc3Br)nc12	83.2*	0.0%	62.3*	?	-8.8%
CCOC(=O)c1c(C)[nH]c(C(=O)OCc2ccc([N+](=O)[O-])cc2)c1C	-20.3	7.5%	-2.1	20.6%	-8.0%
CCC(C)NC(=O)c1ccccc1NC(=O)c1ccc(CSc2ccc(C)cc2)cc1 (stereo not drawn)	-15.4	?	1.4	?	1.5%
O=C(Nc1nccs1)c1ccc(-c2cccc([N+](=O)[O-])c2)o1	28.1	?	23.5*	51.5%	-13.5%
CC(C)c1nc2cc(C(=O)N3CCN(c4cnccn4)CC3)ccc2o1	50.5	6.3%	27.3*	11.7µM*	-9.6%
O=C(CN1CCCCCC1)Nc1ccccc1C(=O)Nc1ccccc1	·	?	·	-5.8%	·
Cc1ccc(S(=O)(=O)N2[C@@H](c3ccc(Cl)cc3)C(C(=O)O)=CC[C@H]2c2ccc(C(C)C)cc2)cc1	·	-0.2%	·	54.8%	·
Nc1ccc(CSc2ccc(Cl)cc2)cc1	58.6*	67.9%	23.8*	58.4%	0.1%
Nc1c(C(=O)NCC2CCCO2)c2nc3ccccc3nc2n1Cc1ccco1 (stereo not drawn)	13.0	9.28µM*	1.6	-10.3%	3.3%
CCN(C(=O)CN1C(=O)S/C(=C\c2cccc(OC)c2)C1=O)C1CCS(=O)(=O)C1 (stereo not drawn)	0.5	?	2.6	8.28µM*	6.7%
Cc1ccc(C)c(NC(=O)CCC(=O)N2CCOc3ccccc32)c1	0.9	-0.3%	-0.2	2.3%	-0.9%
COc1ccc(CC(=O)N[C@@H](CCSC)C(=O)N2CCC3(CC2)NCCc2[nH]cnc23)cc1	-10.0	12.2%	-3.9	5.6%	4.7%
CN(C)c1ccc(NC(=O)CSc2nc(N)c(C(=O)Nc3ccc(N(C)C)cc3)s2)cc1	65.2	?	30.7*	?	-2.1%
N#Cc1c(-c2ccco2)cc(-c2ccccn2)nc1N	49.0	3.1%	32.6*	·	-1.9%
CC(=O)Nc1nc(-c2ccc(Cl)cc2)ns1	+	194.8%	64.0*	122.4%	2.2%
Cc1cc(C)cc(NC(=S)Nc2ccc3cn[nH]c3c2)c1	-1.4	11.6%	7.9	33.0%	0.0%
COc1ccc(CN2CCNC(=O)C2CC(=O)NCCC2=CCCCC2)cc1OC (stereo not drawn)	9.3	-5.7%	1.7	10.4µM*	0.1%
N#C/C(=C\c1ccc(Cl)c([N+](=O)[O-])c1)c1ccccn1	-11.4	17.6%[5.75 µM]	12.0	41.0%[5.75 µM]	-14.0%
CC(C)(C)OC(=O)[C@H](Cc1ccccc1)NC(=O)c1[nH]cnc1C(=O)Nc1cccc(Cl)c1	-1.7	?	1.2	?	13.9%
COC(=O)c1ccc(C)c(NC(=O)C2COc3ccccc3O2)c1 (stereo not drawn)	-1.5	-0.7%	-2.8	4.8%	-0.8%
O=C(O)C1C2C=CC(C2)C1C(=O)N1CCOCC1 (stereo not drawn)	-12.3	11.5%	1.4	?	-6.2%
NC(=S)N/N=C/c1coc2ccc(F)cc2c1=O	16.3	28.3%	10.2	-16.9%	4.8%
CCOC(=O)Cn1c(-c2cccnc2)nc(-c2ccccc2)c1-c1ccccc1	-10.4	4.15µM*	-0.8	2.33µM*	10.3%
COCC(C)n1c(C)cc(C(=O)COC(=O)c2ccc3c(c2)NC(=O)CS3)c1C (stereo not drawn)	26.9	10.4µM*	15.0	7.38µM*	3.4%
N=C(N)SCc1nc2ccccc2c(=O)n1-c1ccccc1Cl	81.2*	20.7%	50.2*	?	-1.6%
CCn1c(=O)n(CC)c2cc(N3CCCC3)c(NC(=O)c3cccc(Cl)c3)cc21	16.8	?	-5.2	11.7µM*	10.6%
